Inconclusive results are not listed. The source made the active and inactive calls. Unless noted, the call rests on the fitted dose curve; in most records, active means well fitted curve in the direction sought with a large enough effect; inconclusive means small, poorly fitted or top-dose-only effect, or another doubt; inactive means no such curve, though single readings can be large; an effect the other way counts as inactive or inconclusive.
How the values were obtained:
[1] = Cell Viability - BJ (AID 421; calls by dose curve;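 further: potency means the concentration at half of the fitted maximal effect; cells exposed to compound for 40 hours at 37 °C before readout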); details: BJ fibroblast viability, qHTS
Summary of the method: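 Quantitative HTS: ATP depletion in BJ cells after 40 hr compound exposure in complete culture medium, detected with CellTiter-Glo; AC50 from standard Hill fits.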

[2] = Cell Viability - Hek293 (AID 427;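 active means compounds whose dose-response curve shows a full or clear partial loss of cell viability, called from curve shape rather than a numeric limit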;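 further: potency means the concentration at half of the fitted maximal effect; cells exposed to compound for 40 hours at 37 °C before reading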); details: qHTS
Summary of the method: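 AC50 values derive from Hill-modelled concentration-response of ATP-based luminescence, normalized between DMSO-only and 100 uM tamoxifen controls. Cells were exposed in complete culture medium for 40 hr at 37 °C before detection.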

[3] = Cell Viability - HepG2 (AID 433; calls by dose curve;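 further: potency means the concentration at half of the fitted maximal effect; potency for ATP loss meaning cytotoxicity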); details: qHTS
Summary of the method: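 HepG2 hepatocellular carcinoma cells (1500/well) were treated with compounds for 40 h at 37 °C in complete medium; intracellular ATP was read by CellTiter-Glo luminescence. Data were normalized to DMSO and 100 uM tamoxifen, and AC50 came from Hill fits.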

[4] = Cell Viability - MRC5 (AID 434; calls by dose curve;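 further: potency means the concentration at half of the fitted maximal effect; cells exposed to compound for 40 hours at 37 °C; potency reflects cytotoxicity seen as loss of intracellular ATP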); details: MRC5 lung fibroblast viability, qHTS
Summary of the method: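 Decrease in intracellular ATP, quantified by luciferase light output, reflects compound toxicity toward MRC5 cells exposed for 40 hr in complete culture medium. Concentration-response curves, scaled between DMSO and 100 uM tamoxifen, gave AC50 values.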

[5] = biological target: Mitogen-activated protein kinase 10 (Mus musculus) (UniProt Q61831); assay: JNK3 AlphaScreen Assay (AID 530; active means well fitted curve in either direction with a large enough effect, not every such curve was filed as active;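 further: kinase came from lysate of stimulated human HepG2 cells; signal reports phosphorylation of biotinylated GST-cJun 1-79 at Ser73 with 10 µM ATP; series mostly up to about 57 µM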)
Summary of the method: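 Phosphorylation of biotinylated GST-cJun(1-79) at Ser73 is measured by AlphaScreen proximity luminescence. Enzyme is JNK3 in HepG2 lysates activated with interleukin-1beta and tumor necrosis factor alpha; ATP is 10 uM final.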

[6] = Cell Viability - HUV-EC-C (AID 542); further: nearly all actives have a fitted effect of over 35% in size
Summary of the method: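 Cells were seeded at 1000 per well and incubated 5 hr at 37 °C before compound addition. After 40 hr at 37 °C, CellTiter-Glo reagent was added for 20 min and luminescence read. AC50 values came from Hill-equation modelling.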

[7] = Cell Viability - SH-SY5Y (AID 544); further: nearly all actives have a fitted effect of over 55% in size
Summary of the method: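 Cells were plated at 1500 per well and allowed 5 hr at 37 °C. Compounds were added across a concentration range and incubated 40 hr at 37 °C. CellTiter-Glo was added for 20 min at room temperature before luminescence reading.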

[8] = Cell Viability - Mesenchymal (AID 546);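 further: cells exposed to compound for 40 hours before reading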
Summary of the method: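 In this qHTS cytotoxicity format, glomerulus-derived human mesenchymal kidney cells received compound for 40 hr, then luciferase-based ATP quantitation. Concentration-response data were fitted with the Hill equation.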

[9] = Cellular Toxicity (caspase-3) HepG2 (AID 654);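 further: cells exposed to compound for 16 hours before reading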
Summary of the method: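 Caspase 3/7 activation in HepG2 is measured as rising luminescence after a 16 hr treatment at 37 °C. Values are scaled between DMSO basal and 100 uM tamoxifen, and AC50 is fitted with the Hill equation.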

[10] = Cellular Toxicity (caspase-3) Jurkat (AID 655);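 further: cells exposed to compound for 16 h at 37 °C before reading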
Summary of the method: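 Jurkat cells (5000/well) in complete medium were treated with compounds for 16 hr at 37 °C, then Caspase-Glo 3/7 luminescence was read after 20 min at room temperature. Data normalized to DMSO (basal) and 100 uM tamoxifen (100%); AC50 from Hill fit.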

[11] = Cellular Toxicity (caspase-3) HUV-EC-C (AID 656)
Summary of the method: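 HUV-EC-C endothelial cells, 1000/well, were pre-incubated 5 hr at 37°C, then exposed to compounds for 16 hr at 37°C. Caspase-Glo 3/7 luminescence was read after 20 min at room temperature. AC50 came from Hill fits, normalized to DMSO and 100 uM tamoxifen.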

[12] = Cellular Toxicity (caspase-3) SHSY5Y (AID 657)
Summary of the method: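 SH-SY5Y human neuroblastoma cells (1500/well) were treated with compounds for 16 h at 37 °C, then Caspase-Glo 3/7 luminescence was read after 1 h at room temperature. Data normalized to DMSO and 10 uM staurosporine; AC50 from Hill fits.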

[13] = Cellular Toxicity (caspase-3) BJ (AID 658)
Summary of the method: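 Plated BJ cells (1000/well) rested 5 hr, received compound for 16 hr at 37 °C, then Caspase-Glo 3/7 reagent for 1 hr at room temperature before luminescence reading.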

[14] = Cellular Toxicity (caspase-3) MRC-5 (AID 659)
Summary of the method: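 Apoptosis readout in MRC-5 cells: luciferase light generated after caspase 3/7 cleaves a peptide-aminoluciferin substrate, measured post 16 hr compound incubation at 37 °C.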

[15] = Cellular Toxicity (caspase-3) Mesangial (AID 660);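 further: combined caspase 3 and 7 activity read by Caspase-Glo luminescence; cells exposed to compound for 16 h before the caspase read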
Summary of the method: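 Seed cells derived from normal human renal glomeruli, incubate 5 h, add compounds across concentrations and incubate 16 h at 37 °C. Caspase 3/7 activation is then quantified by luciferase light, with AC50 derived by Hill modeling.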

[16] = Cellular Toxicity (caspase-3) SK-N-SH (AID 661)
Summary of the method: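 Cells were seeded and incubated 5 hr at 37 °C, dosed with compound over a concentration range for 16 hr, then given Caspase-Glo 3/7 reagent for 1 hr at room temperature before luminescence reading.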

[17] = Cellular Toxicity (caspase-3) H-4-II-E (AID 663)
Summary of the method: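 Caspase 3/7 activation measured in H-4-II-E cells in complete culture medium after 16 hr treatment at 37 °C, using luciferase-coupled substrate readout; AC50 values come from Hill-equation fits of normalized concentration-response data.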

[18] = Cellular Toxicity (caspase-3) Hek293 (AID 664);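 further: cells exposed to compound for 16 h at 37 °C before readout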
Summary of the method: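 qHTS, HEK293 (human embryonic kidney), 16 h cpd exposure in complete medium. Caspase-3/7 activation = luminescence increase; normalized to DMSO/100 uM tamoxifen; Hill-fit AC50.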

[19] = Cellular Toxicity (caspase-3) N2a (AID 665);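 further: compound exposure lasted 16 h at 37 °C before readout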
Summary of the method: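 Caspase-3/7 activation, measured as increased luminescence from aminoluciferin release, is quantified in mouse N2a cells exposed to compounds for 16 h. Values are normalized to DMSO and 10 uM staurosporine, with AC50 derived by Hill modelling.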

[20] = biological target: Cytochrome P450 3A4 (Homo sapiens) (UniProt P08684); assay: qHTS Assay for Inhibitors and Substrates of Cytochrome P450 3A4 (AID 884); further: series mostly up to about 57 µM; nearly all actives have a fitted effect of over 50% in size
Summary of the method: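 Luminescent readout of luciferin produced by CYP3A4 (20 nM) dealkylation of Luciferin-PPXE, 25 uM (its KM). NADPH-driven reaction ran 60 min at RT after 10 min compound preincubation; data scaled to 57 uM ketoconazole as 100% inhibition.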

[21] = Confirmation and Secondary Assay for Modulators of Hemoglobin Beta Chain Splicing at IVS2 654 locus (AID 910);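 further: per-well total GFP intensity by laser scanning cytometry after 2-day treatment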
Summary of the method: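 HeLa cells stably carrying EGFP interrupted by mutant beta-globin IVS2-654 intron (CMV-driven) were treated with compound for 2 days at 37C; corrected splicing was scored as total peak GFP intensity per well (488 nm excitation, 500-520 nm emission).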

[22] = Cell Viability - LYMP2-001 (AID 921); further: series mostly up to about 92 µM; nearly all actives have a fitted effect of over 70% in size
Summary of the method: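 Human lymphoblastoid cells (Coriell), 2500 per well, were preincubated 5 hr at 37 C, then exposed to compounds in complete medium for 24 hr at 37 C. Cellular ATP was read by CellTiter-Glo luminescence; AC50 from Hill fits of concentration-response data.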

[23] = Confirmation and Secondary Assay for Modulators of Hemoglobin Beta Chain Splicing at IVS2 705 locus (AID 930);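 further: HeLa cells stably expressing the EGFP-705 splicing reporter; series mostly up to about 46 µM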
Summary of the method: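 HeLa cells stably carrying EGFP interrupted by mutant beta-globin IVS2-705 intron (CMV-driven) were seeded at 500 cells/well, treated next day with compound for 2 days at 37C; corrected splicing restores EGFP, read as total peak GFP intensity per well.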

[24] = MultiTox-Fluor Cytotoxicity Assay - LYMP1-001 - Dead Cells (AID 946)
Summary of the method: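 In this qHTS, 15 uM tetraoctylammonium bromide defined 100% and DMSO defined basal activity. Lymphoblastoid cells (LYMP1-001, 2500 per well) received compound for 16 hr at 37 C before a fluorogenic dead-cell substrate readout at 485/520 nm.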

[25] = Cell Viability - LYMP1-002 - Assay at 16 hr (AID 948)
Summary of the method: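 Human lymphoblastoid cells (LYMP1-002), 2500/well, were preincubated 5 hr at 37 C, then exposed to compounds for 16 hr at 37 C in complete medium. Cellular ATP was read by CellTiter-Glo luminescence after 30 min at room temperature; AC50 from Hill fits.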

[26] = MultiTox-Fluor Cytotoxicity Assay - LYMP1-002 - Live Cells (AID 955)
Summary of the method: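 Cells were seeded at 2500 per well and incubated 5 hr. Compounds were then added for 16 hr at 37 C, followed by MultiTox-Fluor reagent for 60 min at room temperature and fluorescence reading of viable-cell protease signal.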

[27] = MultiTox-Fluor Cytotoxicity Assay - LYMP1-003 - Dead Cells (AID 961); further: nearly all actives have a fitted effect of over 70% in size
Summary of the method: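 Acute toxicity is scored as increased dead-cell protease activity in human lymphoblastoid LYMP1-003 cells after 16 h compound exposure in complete culture medium. Activity is normalized to DMSO basal and 15 uM tetraoctylammonium bromide as full response.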

[28] = MultiTox-Fluor Cytotoxicity Assay - LYMP1-003 - Live Cells (AID 962);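 further: cytotoxic hits lower the live-cell protease signal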
Summary of the method: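 Acute cytotoxicity is scored as a drop in live-cell protease activity in human lymphoblastoid LYMP1-003 cells after 16 hr compound exposure at 37 C. AC50 values come from Hill-equation modelling of concentration-response data.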

[29] = Cell Viability - LYMP1-003 - Assay at 24 hr (AID 963)
Summary of the method: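 Cytotoxicity is scored as a concentration-dependent fall in ATP-linked luciferase signal in human lymphoblastoid LYMP1-003 cells treated 24 hr at 37 C in complete culture medium.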

[30] = Cell Viability - LYMP1-003 - Assay at 40 hr (AID 964); further: series mostly up to about 92 µM; nearly all actives have a fitted effect of over 60% in size
Summary of the method: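 Luminescent ATP signal (CellTiter-Glo) served as the viability read-out after 40 hr compound treatment of human lymphoblastoid LYMP1-003 cells at 37 C. Decreases in ATP were fitted with the Hill equation to give AC50.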

[31] = Cell Viability - LYMP2-003 (AID 965);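 further: cells exposed to compounds for 24 h before reading; nearly all actives have a fitted effect of over 50% in size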
Summary of the method: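 Human lymphoblastoid cells (2500/well) were pre-incubated 5 hr at 37 C, then exposed to compounds over a concentration range for 24 hr at 37 C. Intracellular ATP was read by CellTiter-Glo luminescence; AC50 came from Hill-equation fits.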

[32] = Cell Viability - LYMP2-004 (AID 966); further: nearly all actives have a fitted effect of over 65% in size
Summary of the method: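 qHTS cytotoxicity: human lymphoblastoid line, 24 hr compound treatment, 37 C, complete medium. Viability read as cellular ATP via luciferase luminescence; tetraoctylammonium bromide served as positive control.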

[33] = Cell Viability - LYMP2-005 (AID 967); further: series mostly up to about 92 µM
Summary of the method: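 CellTiter-Glo luminescence (cellular ATP) read-out; LYMP2-005 lymphoblastoid cells, 2500/well, 5 h pre-incubation, then 24 h compound exposure at 37 C in complete medium. Tetraoctylammonium bromide positive control; AC50 by standard Hill fit.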

[34] = Cell Viability - LYMP2-009 (AID 968); further: series mostly up to about 92 µM; nearly all actives have a fitted effect of over 55% in size
[35] = Cell Viability - LYMP2-011 (AID 969); further: nearly all actives have a fitted effect of over 60% in size
Summary of the method: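 In this qHTS cytotoxicity format, compounds are tested across concentrations on human lymphoblastoid cells in complete medium for 24 hours at 37 C. Viability is taken as cellular ATP measured by luciferase luminescence.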

[36] = Cell Viability - LYMP2-013 (AID 970); further: series mostly up to about 92 µM; nearly all actives have a fitted effect of over 55% in size
Summary of the method: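 Cytotoxicity is scored as a concentration-dependent drop in intracellular ATP in human lymphoblastoid cells after 24 hr compound exposure at 37 C. ATP is quantified by luciferase luminescence, and AC50 values come from Hill-equation modeling.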

[37] = Cell Viability - LYMP2-015 (AID 971); further: nearly all actives have a fitted effect of over 55% in size
Summary of the method: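 Cells are seeded at 2500 per well and incubated 5 hr at 37 C. Compounds are added across a concentration series for 24 hr at 37 C. CellTiter-Glo is added, and luminescence is read after 30 min at room temperature.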

[38] = Cell Viability - LYMP2-017 (AID 972)
Summary of the method: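 Cytotoxicity is scored as a concentration-dependent drop in cellular ATP in a human lymphoblastoid line after 24 hr treatment at 37 C. Values are AC50s from Hill-equation modelling.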

[39] = Cell Viability - LYMP2-019 (AID 973); further: nearly all actives have a fitted effect of over 55% in size
Summary of the method: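 Cytotoxicity is scored as a concentration-dependent drop in cellular ATP after cells (2500/well) receive compound for 24 hr at 37 C. Tetraoctylammonium bromide serves as positive control.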

[40] = Cell Viability - LYMP2-021 (AID 974)
Summary of the method: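 Loss of cellular ATP, measured with a luciferase-based CellTiter-Glo readout, serves as the toxicity signal in human lymphoblastoid cells treated for 24 hours at 37 C. Potency is reported as AC50 from a standard Hill model.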

[41] = Cell Viability - LYMP2-023 (AID 975)
Summary of the method: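 Steps: seed 2500 human lymphoblastoid cells per well, incubate 5 hr at 37 C, add compound for 24 hr at 37 C, add CellTiter-Glo, hold 30 min at room temperature, read luminescence. AC50 derived by Hill modelling.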

[42] = Cell Viability - LYMP2-002 (AID 977); further: series mostly up to about 92 µM
Summary of the method: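 In this qHTS viability screen, 2500 human lymphoblastoid cells per well receive compound for 24 hr at 37 C, and luciferase-based ATP luminescence gives the viability signal. Tetraoctylammonium bromide serves as positive control.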

Measured: Potency

Sequence of Cytochrome P450 3A4 (Homo sapiens) (P08684 whole entry, looked up): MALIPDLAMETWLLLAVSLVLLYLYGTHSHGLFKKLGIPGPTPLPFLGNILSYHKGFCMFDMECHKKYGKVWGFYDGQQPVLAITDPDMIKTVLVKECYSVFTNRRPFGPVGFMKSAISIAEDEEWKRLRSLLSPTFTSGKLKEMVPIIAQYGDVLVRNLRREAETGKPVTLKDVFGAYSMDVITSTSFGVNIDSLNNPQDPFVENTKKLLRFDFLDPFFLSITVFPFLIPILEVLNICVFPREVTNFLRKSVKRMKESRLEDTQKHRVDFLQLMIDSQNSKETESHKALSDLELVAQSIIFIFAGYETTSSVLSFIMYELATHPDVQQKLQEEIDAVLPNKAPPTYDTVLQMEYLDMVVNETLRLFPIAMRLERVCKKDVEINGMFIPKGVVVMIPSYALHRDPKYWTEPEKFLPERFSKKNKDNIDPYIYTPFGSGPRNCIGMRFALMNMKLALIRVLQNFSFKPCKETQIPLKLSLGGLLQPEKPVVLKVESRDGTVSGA

O=C(Nc1ccccc1)Nc1ccccc1
inactive: [1] > 92 µM | [2] > 92 µM | [3] > 92 µM | [4] > 92 µM | [5] | [6] | [7] | [8] | [9] | [10] | [11] | [12] | [13] | [14] | [15] | [16] | [17] | [18] | [19] | [20] | [21] | [22] | [23] | [24] | [25] | [26] | [27] | [28] | [29] | [30] | [31] | [32] | [33] | [34] | [35] | [36] | [37] | [38] | [39] | [40] | [41] | [42]

— PubChem BioAssay (NCATS)
